The values below come from PubChem BioAssay (NCI).

Several values for one entry are separate records, joined by “and”; a condition that tells them apart may be missing. Equal values may be shown once. This is part of a sample that, as a whole, favours compounds with a hit. Of some 83,000 tested, about 20% had one in any assay.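 A percent growth of 40 corresponds to 60% growth inhibition; 0 means no net growth; -100 means all cells died. Active threshold: below 10.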 Activity calls are given as the source filed them. Where a SMILES comes first, the peptide text is derived from it. [ ]: non-standard residue; d: D form. ξ: configuration not given here. ξV = CC(C)C(N)C(=O)O

The test system of one experiment is TK-10 renal. As to the kind of experiment: NCI-60 one-dose screen, 48 h (100 = growth as untreated, 0 = no growth, -100 = all killed). The conditions noted are these: 1 µM. The method, then:
Growth inhibition of the TK-10 human tumor cell line is measured as a screen for anti-cancer activity. Cells are grown in 96 well plates and exposed to the test compound for 48 hours. Compounds are tested at a single concentration, which is 10^-5 M for most compounds. The reported endpoint is percent growth (GI% or GIPRCNT), where numbers from 0 - 100% represent growth inhibition, and numbers from -100% - 0 represent cell death. For example, a value of 40 represents 60% growth inhibition. A value of 0 means no net growth occurred over the course of the experiment. A value of -40 indicates 40% of cells at the beginning of the experiment died by the end of the experiment. A value of -100 means all cells are dead at the end of the experiment.
NCI-60 Human Tumor Cell Lines Screen was performed using the standard one-dose NCI protocol, which is described in more detail at https://dtp.cancer.gov/discovery_development/nci-60/default.htm.
Compounds with GIPRCNT values below 10 were considered active. Activity score was based on GIPRCNT using the following formula: […]
Score is 0 for GIPRCNT values of 100 or above, 50 for GIPRCNT values of 0, and 100 for GIPRCNT values of -100.
For `COc1cccc2c1C(=O)c1c(O)c3c(c(O)c1C2=O)C[C@@](O)(C(=O)CO)C[C@@H]3OC1CC(N)C(O)C(C)O1` (stereo not given in full), the growth was 63.3% (inactive).

The experiment is the same for the next values; noted with them: 2.5 µM.
As to `COc1cccc2c1C(=O)c1c(O)c3c(c(O)c1C2=O)C[C@@](O)(C(=O)CO)C[C@@H]3OC1CC(N)C(O)C(C)O1` (stereo not given in full), the growth is 57.7% (inactive).

The same experiment, now with this note: 10 µM.
Take `CCN1/C(=C/C=C/C=C/c2sc3ccccc3[n+]2CC)Sc2ccccc21`: the growth was -6.28% (active).

As to `O=C1NC(=O)c2cc([N+](=O)[O-])ccc21`, the growth was 99.3% (inactive).

As for `Nc1nc(=S)c2ncn(C3OC(CO)C(O)C3O)c2[nH]1` (stereo not given), the growth was 120% (inactive) and -8.09% (active).

Regarding `Cc1cc(O)c(C(C)C)cc1Cl`, the growth was 97.6% (inactive).

Regarding `CCCCCCCCCCSC(=N)N`, the growth is 60% (inactive).

On to `CCCCCC(C)c1ccc(O)c(C)c1` (stereo not given), for which the growth is 107% (inactive).

On to `O=C(C(=Cc1ccccc1)C(=O)c1ccccc1)c1ccccc1`, for which the growth is 124% (inactive) and 87.7% (inactive).

In the case of `O=c1ccn(C2CC(O)C(COC(c3ccccc3)(c3ccccc3)c3ccccc3)O2)c(=O)[nH]1` (stereo not given), the growth was 95.4% (inactive).

For the compound `CC(C)(C)CC(C)(C)c1ccc(OCCO)cc1`, the growth was 78.2% (inactive).

`N=S(c1ccccc1[N+](=O)[O-])c1ccccc1[N+](=O)[O-]`: the growth was 22.4% (inactive).

In the case of `Clc1cc(Cl)c(Cl)nn1`, the growth is 146% (inactive).

For the compound `OCC(O)C(O)C(O)C(/C=N/Nc1ccccc1)=N/Nc1ccccc1` (stereo not given), the growth is 91.8% (inactive).

For the compound `COc1cccc2c1C(=O)c1c(O)c3c(c(O)c1C2=O)C[C@@](O)(C(=O)CO)C[C@@H]3OC1CC(N)C(O)C(C)O1` (stereo not given in full), the growth was 25.4% (inactive).

Regarding `OCC1OC(n2cnc3c(=S)nc[nH]c32)C(O)C1O` (stereo not given), the growth was 97.9% (inactive) and 40.7% (inactive).

Take `CCCC1CCC(=C2C(=O)CCC2=O)O1` (stereo not given): the growth is 98.2% (inactive) and 118% (inactive).

As to `CC(=O)Nc1cc(C)ccc1C`, the growth was 96.2% (inactive).

Take `O=C1C=CC(=CC=C2C=CN(CCCCCCCCCCCO)C=C2)C=C1`: the growth was 58.8% (inactive).

For the compound `CC(C)C(NC(=O)CN)C(=O)O` (stereo not given) (H-Gly-[ξV]-OH), the growth is 103% (inactive) and 93.9% (inactive).

As to `COc1ccc(CC(=O)c2ccc(O)cc2O)cc1`, the growth is 122% (inactive).

As to `CCN(CC)c1ccc(NC(C(=O)c2ccccc2)c2ccccc2)cc1` (stereo not given), the growth is 41% (inactive).

On to `CSC1SCC2C(=O)N(C)C(C(C)C)C(=O)OCC(NC(=O)c3cnc4ccccc4n3)C(=O)NC(C)C(=O)N(C)C1C(=O)N(C)C(C(C)C)C(=O)OCC(NC(=O)c1cnc3ccccc3n1)C(=O)NC(C)C(=O)N2C` (stereo not given), for which the growth is 20.1% (inactive).

In the case of `COC(=O)C1=COC(C)C2C[n+]3ccc4c([nH]c5ccccc54)c3CC12` (stereo not given), the growth is 107% (inactive) and 126% (inactive).

As to `O=[N+]([O-])C1=C(c2ccccc2)SC=C(c2ccccc2)S1`, the growth is 104% (inactive).

`Oc1ccc(N=Nc2ccccn2)c(O)c1`: the growth was 36.1% (inactive).

Consider `CC[N+](CC)=c1ccc2nc3c(cc(N)c4ccccc43)oc-2c1`, for which the growth was -74.2% (active).

In the case of `O=C(/C=C/c1cccnc1)c1ccccc1`, the growth is 93.9% (inactive).

On to `Cc1cc(NS(=O)(=O)c2ccc(N=Nc3cc(N=Nc4ccc(S(=O)(=O)Nc5cc(C)nc(C)n5)cc4)c4c(NC(=O)C(Cl)Cl)cccc4c3OC(=O)C(Cl)Cl)cc2)nc(C)n1` (tested in a mixture with another compound), for which the growth is 148% (inactive) and 150% (inactive).

For the compound `COC1OCC(O)C(O)C1O` (stereo not given), the growth is 92.9% (inactive).

On to `CN1CCN(CCCN2c3ccccc3Sc3ccc(C(F)(F)F)cc32)CC1`, for which the growth is 66% (inactive).

Regarding `O=C(O)COc1ccc(OCC(=O)O)cc1`, the growth was 20.6% (inactive).

Consider `NC(=O)SCC(=O)NNc1ccccc1`, for which the growth was 95.5% (inactive).

In the case of `CC1=CC(C)=Nc2ccc(Cl)cc2N1`, the growth is 117% (inactive).

As for `Nc1c2ccccc2nc2ccccc12`, the growth was -13.4% (active) and 48.2% (inactive).

Regarding `CCCCCCCCCCCCSC(=NC)NC`, the growth was 62.1% (inactive) and 71.2% (inactive).

For the compound `COc1c(O)cc2oc3cc(O)c(CC=C(C)C)c(O)c3c(=O)c2c1CC=C(C)C`, the growth is 89.1% (inactive).

The experiment is the same for the next values; noted with them: 100 µM.
For `O=c1ccn(C2CC(O)C(COC(c3ccccc3)(c3ccccc3)c3ccccc3)O2)c(=O)[nH]1` (stereo not given), the growth is 87.8% (inactive).

In the case of `COC(=O)C1=COC(C)C2C[n+]3ccc4c([nH]c5ccccc54)c3CC12` (stereo not given), the growth is 110% (inactive) and 56.8% (inactive).

Regarding `CC(C)C1=C(O)C2=C(C(=O)C1=O)C1(C)CCCC(C)(C)C1CC2O` (stereo not given), the growth is 18.6% (inactive) and -89% (active).
